The results in this text go back to PubChem BioAssay (NCI).

The panel holds about 83,000 compounds, 20% with a hit somewhere; the sample as a whole holds those more often.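 How to read the values: 0–100, growth inhibition (40 = 60% inhibited); 0, no net growth; -100 to 0, cell death (-40 = 40% of starting cells died; -100 = all dead).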 A number with no mark means an inactive call. Calls of active or inactive are those of the source. How the source made its calls: active means growth percent below 10; inactive means the rest.

Some test systems named below: NCI-H23 lung; NCI-H226 lung; NCI-H322M lung; HOP-62 NSCLC; NCI-H460 lung; HOP-92 NSCLC; NCI-H522 lung; A549/ATCC NSCLC; 786-0 renal; COLO 205 colon; DU-145 prostate; K-562 leukemia; MALME-3M melanoma; MDA-MB-231 breast; RXF 393 renal; SF-268 CNS; SF-295 CNS; SF-539 CNS; UACC-257 melanoma; M14 melanoma.
What all share (assay): NCI-60 one-dose screen, 48 h (100 = growth as untreated, 0 = no growth, -100 = all killed)
What all share (conditions): 10 µM unless noted

For the compound `CCOC(=O)c1ccc(NC(=O)c2nc(-c3cc(OC)c(OC)c(OC)c3)n(-c3ccc(Cl)cc3)n2)cc1`, the growth with NCI-H23 lung is 91.3%; in the assay with NCI-H226 lung, 90.9%; in the assay with NCI-H322M lung, 81.1%; with HOP-62 NSCLC, 97.6%; with NCI-H460 lung, 97.1%; in the assay with HOP-92 NSCLC it was 71.8%. Also, the growth with NCI-H522 lung was 67.2%; with A549/ATCC NSCLC, 88.9%; in the assay with 786-0 renal it was 93.5%; in the assay with COLO 205 colon, 104%; with DU-145 prostate, 102%; with K-562 leukemia, 85.7%. The growth in the assay with MALME-3M melanoma was 91.4%; with MDA-MB-231 breast it was 69.4%; in the assay on RXF 393 renal, 86.3%; in the assay on SF-268 CNS, 84%; with SF-295 CNS, 96.9%; in the assay with SF-539 CNS it was 97%. Further, the growth in the assay on UACC-257 melanoma is 96.5%; in the assay on M14 melanoma it was 97.6%.
Regarding `COC(=O)c1c(C)nc(C)c2c1C(=O)C(Br)=C(NCc1ccccc1)C2=O`, the growth is 5.25% (active) in the assay on NCI-H23 lung; 71% with NCI-H226 lung; 31.4% with NCI-H322M lung; 87.1% with HOP-62 NSCLC; 11.7% with NCI-H460 lung; 86.9% in the assay on HOP-92 NSCLC. The growth is 22% in the assay on NCI-H522 lung; 18.2% in the assay with A549/ATCC NSCLC; 51.6% in the assay on 786-0 renal; -11.8% (active) in the assay on COLO 205 colon; 38% with DU-145 prostate; 21% in the assay on K-562 leukemia. The growth was -75.4% (active) in the assay on MALME-3M melanoma; 14.8% in the assay on MDA-MB-231 breast; 52.4% with RXF 393 renal; 33% with SF-268 CNS; 30.1% in the assay with SF-295 CNS; 7.13% (active) with SF-539 CNS. Further, the growth in the assay on UACC-257 melanoma was -7.87% (active); in the assay with M14 melanoma, 14%.
Consider `CCCCCCCCCCCCCCCCCCOc1ccccc1CC(=O)OCC[N+](C)(C)C`, for which the growth in the assay with NCI-H23 lung is 40.2%; in the assay on NCI-H226 lung, 28.7%; in the assay on NCI-H322M lung, 66.5%; with HOP-62 NSCLC it was 4.93% (active); with NCI-H460 lung, 13.5%; in the assay with HOP-92 NSCLC it was -14% (active). Further, the growth with NCI-H522 lung is 2.19% (active); in the assay with A549/ATCC NSCLC it was 11.5%; with 786-0 renal, 20.8%; in the assay on COLO 205 colon, -67.3% (active); in the assay on DU-145 prostate, 36.1%; in the assay with K-562 leukemia it was 18.6%. In addition, the growth in the assay with MALME-3M melanoma is 26.9%; in the assay with MDA-MB-231 breast, -2.29% (active); in the assay with RXF 393 renal, -54% (active); in the assay with SF-268 CNS, 15%; with SF-295 CNS it was 45.8%; in the assay on SF-539 CNS it was 21.3%. For the same compound, the growth with UACC-257 melanoma was 22.3%; with M14 melanoma, 6.22% (active).
On to `O=C1/C(=C/c2cccc(F)c2)CN(C(=O)C(Cl)Cl)C/C1=C\c1cccc(F)c1`, for which the growth with NCI-H23 lung was -75.3% (active); in the assay on NCI-H226 lung, 0.29% (active); in the assay on NCI-H322M lung, -44.1% (active); in the assay with HOP-62 NSCLC it was -25.8% (active); in the assay with NCI-H460 lung, -63% (active); in the assay with HOP-92 NSCLC it was -58% (active). The growth in the assay on NCI-H522 lung was -80.3% (active); in the assay on A549/ATCC NSCLC, -28.7% (active); with 786-0 renal, -77% (active); in the assay on COLO 205 colon it was -60% (active); in the assay on DU-145 prostate, -81.5% (active); in the assay with K-562 leukemia it was -9.05% (active). Further, the growth was -36.2% (active) in the assay on MALME-3M melanoma; -63.7% (active) in the assay with MDA-MB-231 breast; -89.6% (active) in the assay with RXF 393 renal; -29.6% (active) with SF-268 CNS; -71.2% (active) with SF-295 CNS; -98.6% (active) in the assay on SF-539 CNS. The growth with UACC-257 melanoma was -42.4% (active); in the assay on M14 melanoma it was -69.7% (active).
Consider `CCSC(SCC)c1ccc(Cl)cc1`, for which the growth in the assay on NCI-H23 lung is 95.1%; with NCI-H226 lung it was 102%; with NCI-H322M lung it was 123%; in the assay on HOP-62 NSCLC it was 98.5%; in the assay on NCI-H460 lung, 103%; with HOP-92 NSCLC, 101%. Besides, the growth is 107% with NCI-H522 lung; 102% in the assay on A549/ATCC NSCLC; 110% in the assay on 786-0 renal; 117% in the assay with COLO 205 colon; 107% in the assay with DU-145 prostate; 118% in the assay on K-562 leukemia. The growth in the assay on MALME-3M melanoma was 102%; with MDA-MB-231 breast it was 107%; in the assay with RXF 393 renal, 114%; in the assay with SF-268 CNS it was 100%; in the assay on SF-295 CNS it was 87.1%; in the assay on SF-539 CNS it was 107%. Further, the growth in the assay with UACC-257 melanoma is 99.4%; in the assay on M14 melanoma, 110%.
Take `C=C(CBr)[C@@H]1CC[C@]2(C(=O)O)CC[C@]3(C)[C@H](CC[C@@H]4[C@@]5(C)CCC(=O)C(C)(C)[C@@H]5CC[C@]43C)[C@@H]12`: the growth in the assay with NCI-H23 lung was 85.8%; in the assay with NCI-H226 lung, 73.2%; with NCI-H322M lung, 92.2%; in the assay on HOP-62 NSCLC, 112%; in the assay on NCI-H460 lung, 81.3%; in the assay on HOP-92 NSCLC, 72.3%. The growth is 46.5% in the assay on NCI-H522 lung; 57.7% in the assay on A549/ATCC NSCLC; 106% in the assay with 786-0 renal; 99.9% in the assay with COLO 205 colon; 86.1% in the assay with DU-145 prostate; 50.4% in the assay on K-562 leukemia. The growth was 89.4% in the assay with MALME-3M melanoma; 81% in the assay on MDA-MB-231 breast; 85.9% with RXF 393 renal; 83.1% with SF-268 CNS; 79.2% with SF-295 CNS; 99.2% in the assay with SF-539 CNS. Further, the growth in the assay with UACC-257 melanoma was 80.2%; with M14 melanoma, 80%.
As to `CCOc1ccccc1Cn1ccnc1CCc1c(Cl)c(O)cc(O)c1C(=O)OC`, the growth in the assay with NCI-H23 lung is 95.4%; in the assay with NCI-H226 lung, 102%; in the assay with NCI-H322M lung, 83%; with HOP-62 NSCLC, 85.9%; in the assay on NCI-H460 lung, 104%; with HOP-92 NSCLC, 90.4%. Besides, the growth in the assay with NCI-H522 lung was 76.2%; in the assay on A549/ATCC NSCLC it was 87.7%; in the assay on 786-0 renal, 101%; in the assay on COLO 205 colon it was 102%; in the assay with DU-145 prostate, 104%; with K-562 leukemia it was 94.7%. Further, the growth in the assay with MALME-3M melanoma is 91.8%; in the assay with MDA-MB-231 breast it was 96.7%; in the assay with RXF 393 renal, 108%; in the assay with SF-268 CNS, 102%; with SF-295 CNS, 95.2%; in the assay with SF-539 CNS it was 103%. The growth with UACC-257 melanoma is 93.7%; in the assay on M14 melanoma, 95.2%.
Regarding `COC12C=C/C(=C(/C(=O)OCc3ccncc3)C(=O)CCCCCCCCC3(OC)C=C/C(=C(/C(=O)OCc4ccncc4)C(=O)CCCCCCCC1)O3)O2`, the growth in the assay with NCI-H23 lung is -61.1% (active); in the assay with NCI-H226 lung, -64.7% (active); with NCI-H322M lung, -63.2% (active); with HOP-62 NSCLC, 16.7%; in the assay on NCI-H460 lung, 1.88% (active); with HOP-92 NSCLC, -48.9% (active). Moreover, the growth with NCI-H522 lung is -41% (active); with A549/ATCC NSCLC it was 9.15% (active); with 786-0 renal it was -50.9% (active); in the assay on COLO 205 colon, -25% (active); in the assay with DU-145 prostate it was -60.7% (active); in the assay on K-562 leukemia, -4.08% (active). For the same compound, the growth is -67.7% (active) in the assay with MALME-3M melanoma; 1.77% (active) in the assay on MDA-MB-231 breast; -82.7% (active) in the assay on RXF 393 renal; -28% (active) with SF-268 CNS; -23.8% (active) with SF-295 CNS; -60.1% (active) in the assay with SF-539 CNS. Further, the growth in the assay with UACC-257 melanoma is -29.6% (active); in the assay on M14 melanoma, -24.4% (active).
